HIV RNase H inh-1 – blocks HIV-1 RNase H cleavage of RNA/DNA duplex | hit rate 1.9% among 65,000 | inhibition, % at 10 µM | P04585 | RT-RNase H RNA/DNA duplex cleavage, fluorescence; in the data active means inhibition above about 50%
HIV RNase H inh-2 – confirmation of HIV-1 reverse transcriptase RNase H inhibitors; inhibition, % at 10 µM; Recombinant RT RNase H, fluorescent RNA/DNA duplex cleavage; shares compounds with HIV RNase H inh-1; AID 651; hit rate 39% among 1,000; in the data active means inhibition above about 48%; inconclusive means no clear call, values can overlap the other calls
A number is an active result; i = inactive; ? = inconclusive. This is one part of a sample in which hits are shown more often than they occur.

SMILES	HIV RNase H inh-1	others
Cc1ccc(C(=O)CSc2nc3cc(S(=O)(=O)N4CCOCC4)ccc3o2)cc1	72	HIV RNase H inh-2=i
CCN1CC=C2C(C1)C(c1ccc(Cl)s1)C(C#N)=C(N)C2(C#N)C#N (centres undefined)	i
COc1cccc(-c2cc(C(=O)Nc3ccc(OC)c(OC)c3)no2)c1	i
CC(C)(C)NC(=O)CSc1nccn1Cc1ccccc1	i
Nc1c(C(=O)NCc2ccco2)sc2nc(N3CCOCC3)c3c(c12)CCCC3	54	HIV RNase H inh-2=i
CC(=O)N=c1cccc(NC(C)=O)n1O	i
C=CCn1c(SC2CCOC2=O)nc2scc(C3CC3)c2c1=O (centres undefined)	i
O=C(CCS(=O)(=O)Cc1ccccc1)Nc1nc2c(s1)CCCC2	i
CCOCCn1c(SC)nc2c1c(=O)[nH]c(=O)n2C	59	HIV RNase H inh-2=i
CCCC(=O)Nc1cc(C)c2c(=O)oc3ccccc3c2n1	i
CCn1c(SCC(=O)N(C(C)C)C(C)C)nnc1-c1cc2ccccc2cc1O	i
COc1ccccc1NC(=O)c1oc2ccccc2c1NC(=O)c1ccco1	i
O=C(CSc1nc2ccccc2o1)Nc1ccc(N2CCOCC2)cc1	i
CCOC(=O)c1sc2nc(N3CCOCC3)c3c(c2c1N)CCCC3	i
O=C(c1ccccc1F)N1CCN(S(=O)(=O)c2ccc(S(=O)(=O)N3CCCCC3)cc2)CC1	77	HIV RNase H inh-2=78
Cc1ccc(-c2cc(C(=O)Nc3cc(C)ccc3C)[nH]n2)c(O)c1	i
Cc1ccnc(NC2c3ccccc3C(=O)N2Cc2ccccc2Cl)c1 (centres undefined)	i
COC(=O)/C=c1/s/c(=C(\C#N)C(=O)NCc2ccco2)n(-c2ccccc2)c1=O	i
CCCCNC(=O)c1ccc2nc(-c3ccco3)c(-c3ccco3)nc2c1	92	HIV RNase H inh-2=i
COc1ccc(CNC(=O)C(C)NC(=O)c2cc3ccccc3o2)cc1 (centres undefined)	i
CCN(CC)CC(=O)Nc1cc(C)c2c(=O)oc3ccccc3c2n1	i
O=C(CN(Cc1ccccc1)C(=O)CCC(=O)Nc1nccs1)NCc1ccco1	i
CC1=C(C(=O)Nc2cccnc2)C(c2ccc(C(C)C)cc2)n2ncnc2N1 (centres undefined)	i
O=C(CN(Cc1ccccc1F)C(=O)Cn1nnc(-c2cccs2)n1)NCC1CCCO1 (centres undefined)	i
O=C(Nc1nnc(-c2ccco2)s1)c1ccccc1	i
SMILES	HIV RNase H inh-1	others
CC(C)NC(=O)c1ccc2c(c1)N(CC(=O)N1CCOCC1)C(=O)C(C)(C)O2	i
Cc1[nH]c2ccccc2c1C(=O)CSc1nc2cc(S(=O)(=O)N3CCCCC3)ccc2o1	i
COc1ccccc1NC(=O)Nc1ccnn1Cc1cccs1	i
CCOc1ccc(C2CC(c3ccc(F)cc3)n3ncnc3N2)cc1 (centres undefined)	i
O=C1CCc2cc(S(=O)(=O)N3CCC(C(=O)NC4CCCc5ccccc54)CC3)ccc2N1 (centres undefined)	i
Cc1c(C(=O)N2CCCCC2)sc(N)c1C#N	i
CCOCCn1c(SCCCc2ccccc2)nc2c1c(=O)[nH]c(=O)n2C	i
COc1cc(S(=O)(=O)N(C)C)ccc1F	i
Cc1c(C(=O)NCc2cccnc2)oc2ccc(S(=O)(=O)N3CCCCCC3)cc12	i
O=C(Nc1ccc(N2CCN(C(=O)c3ccco3)CC2)cc1)c1ccc(F)cc1	i
O=C(c1ccc2c(=O)n(-c3ccccc3)c(=O)[nH]c2c1)N1CCCCC1	i
Nc1c(C(=O)Nc2ccccc2)sc2nc(-c3ccco3)ccc12	87	HIV RNase H inh-2=i
Cc1ccc(S(=O)(=O)N2CCN(C(=O)CSc3nc4ccccc4o3)C2)cc1	i
CCCCOC(=O)Nc1sc2c(c1C(=O)OC)CCC2	i
Cc1cc(=O)[nH]c(SCC(=O)NCc2ccco2)n1	i
O=C1c2oc3ccc(Cl)cc3c(=O)c2C(c2cccc(Br)c2)N1CCO (centres undefined)	i
Cc1cc(NC(=O)CN2CCc3ccccc3C2)nc2c1c(=O)oc1ccccc12	58	HIV RNase H inh-2=i
Cn1nnc2cc(C(=O)NCc3ccco3)ccc21	i
Cc1ccc2oc3c(c(=O)c2c1)C(c1cccc(Br)c1)N(Cc1ccco1)C3=O (centres undefined)	60	HIV RNase H inh-2=?
Cc1cc(C)c(N2C(=NC(=O)CCCC(=O)O)SC3CS(=O)(=O)CC32)c(C)c1 (centres undefined)	i
COc1ccc(CCNc2c(C)c(C)nc3ncnn23)cc1	i
COc1ccc(-n2cnnc2SCC(=O)N(C)C2CCS(=O)(=O)C2)cc1 (centres undefined)	i
O=c1cc(C(F)(F)F)nc(-c2ccccc2)[nH]1	i
CCC(=O)Nc1cc(=O)[nH]c2ncnn12	i
CC(Sc1nnnn1-c1ccccc1)C(=O)Nc1ccc(Cl)cn1 (centres undefined)	i
SMILES	HIV RNase H inh-1	others
CC(=O)c1ccc(C(C)(C)c2ccc(C(C)=O)s2)s1	i
CCOC(=O)CSc1nc2cc(C)cc(C)c2cc1C#N	i
CC1(C)Cc2c(C#N)c(N3CCN(C(=O)c4ccco4)CC3)nc(Cc3ccccc3)c2CO1	i
c1coc(-c2nc(-c3ccco3)c(-c3ccco3)nc2-c2ccco2)c1	86	HIV RNase H inh-2=i
COc1ccc(OC)c(NC(=O)CS(=O)(=O)c2ccccc2)c1	i
CCOc1ccc(-n2c(SCC(N)=O)nc3c(c2=O)SCC3)cc1	i
CSc1ccc(NC(=O)NCCCN2CCN(c3ccccc3F)CC2)cc1	53	HIV RNase H inh-2=i
O=C(NCc1cccs1)C1CCN(S(=O)(=O)c2cccc3cccnc23)CC1	i
CCOC(=O)N1CCN(S(=O)(=O)c2cc(OCC(N)=O)c(C)cc2Cl)CC1	i
Cc1cc(C(=O)CSc2nnnn2-c2ccccc2)c(C)n1CC1CCCO1 (centres undefined)	i
O=C(NCc1cccnc1)C1CCCCN1S(=O)(=O)c1ccc(F)cc1 (centres undefined)	i
CCOC(=O)CSc1nc(N)c(C#N)c(-c2ccc(OCC)cc2)c1C#N	i
O=C(Nc1ccc(N2CCOCC2)cc1)c1ccc2nc(-c3ccco3)c(-c3ccco3)nc2c1	91	HIV RNase H inh-2=63
CS(=O)(=O)N(CC(=O)N1CCCCCC1)c1ccc2c(c1)OCCO2	i
O=C(Cc1ccc(S(=O)(=O)N2CCCC2)s1)Nc1nc2c(s1)CCCC2	76	HIV RNase H inh-2=i
Cc1nnc(NC(=O)NC(C)N2C(=O)C3C4C=CC(C4)C3C2=O)s1 (centres undefined)	55	HIV RNase H inh-2=i
Cc1cccc(N(CC(=O)NCC2CCCO2)C(=O)CCC(=O)Nc2cc(C)on2)c1 (centres undefined)	i
Cc1ccc(NC(=O)CSc2nnc(-c3ccc(S(=O)(=O)N4CCCC4)cc3)o2)cc1C	70	HIV RNase H inh-2=69
Cc1ccc(NS(=O)(=O)c2ccc(C(=O)N3CCCN(C)CC3)cc2)cc1	i
Nc1nc(-c2ccco2)cs1	i
O=C(C(Cc1ccccc1)n1cccc1)N1CCN(c2ncccn2)CC1 (centres undefined)	i
CCOCCCNS(=O)(=O)c1ccc(Br)cc1	i
Cc1ccc(-c2nnn(CC(=O)N(Cc3cccs3)C(C(=O)NC3CCCC3)c3ccco3)n2)o1 (centres undefined)	i
CCn1c(SCC(=O)c2cc(C)n(CC3CCCO3)c2C)nc2ccccc21 (centres undefined)	i
Cc1ccc2c(C)nc(NC3=NCN(C(C)C)CN3)nc2c1	i
O=C(COC(=O)c1ccco1)Nc1ccccc1	i
Nc1nc(-c2ccco2)c(-c2ccco2)s1	i
COc1ccc(OC)c(NS(=O)(=O)Cc2ccccc2)c1	77	HIV RNase H inh-2=?
O=C(Nc1ccc2c(c1)OCCO2)C1CCN(C(=O)c2ccc(F)cc2)CC1	i
CCOC(=O)C1=C(c2ccccc2)NC(SCC(=O)Nc2ccccc2C)=C(C#N)C1c1ccco1 (centres undefined)	i

From PubChem BioAssay
